The subject of one assay is AMPK-alpha1. Further details: species or system human, MV4-11 + K-562 + COLO205 + SK-N-BE2 + OVCAR-8. The following applies: compound concentrations: 100 nM and 1000 nM (sheet 'Samples').
The subject of another assay is NEK3. Also noted: species or system human, MV4-11 + K-562 + COLO205 + SK-N-BE2 + OVCAR-8. The following applies: compound concentrations: 100 nM and 1000 nM (sheet 'Samples').
The next assay concerns NEK9. Further details: species or system human, MV4-11 + K-562 + COLO205 + SK-N-BE2 + OVCAR-8. The following applies: compound concentrations: 100 nM and 1000 nM (sheet 'Samples').
In a further assay the test system is SRC. Also noted: species or system human, MV4-11 + K-562 + COLO205 + SK-N-BE2 + OVCAR-8. The following applies: compound concentrations: 100 nM and 1000 nM (sheet 'Samples').
A further assay deals with STK11. The following applies: compound concentrations:3nM, 10nM, 30nM, 100nM, 300nM, 1000nM, 3000nM, 30000nM,R2:0.98533886968205897,slope:6.0517648666997097,EC50 Standard Error, by the legend:Standard error of the EC50 estimation as provided by the drc package.
For a further assay, the system named is STK26. The following applies: compound concentrations:3nM, 10nM, 30nM, 100nM, 300nM, 1000nM, 3000nM, 30000nM,R2:0.89438319987914305,slope:6.7801376871061398,EC50 Standard Error, by the legend:Standard error of the EC50 estimation as provided by the drc package.
A further assay has as its system STK4. The following applies: compound concentrations:3nM, 10nM, 30nM, 100nM, 300nM, 1000nM, 3000nM, 30000nM,R2:0.95767016983562303,slope:1.48085900140722,EC50 Standard Error, by the legend:Standard error of the EC50 estimation as provided by the drc package.
The test system of another assay is TGFBR2. The note with it: compound concentrations:3nM, 10nM, 30nM, 100nM, 300nM, 1000nM, 3000nM, 30000nM,R2:0.91957544903751998,slope:0.85257672285703501,EC50 Standard Error, by the legend:Standard error of the EC50 estimation as provided by the drc package.
The subject of a further assay is ACVR2B. Further details: species or system human, MV4-11 + K-562 + COLO205 + SK-N-BE2 + OVCAR-8. The note with it: read-out: apparent Kd, n = 1.
The test system of another assay is GALK1. Also noted: species or system human, MV4-11 + K-562 + COLO205 + SK-N-BE2 + OVCAR-8. The note with it: read-out: apparent Kd, compound concentrations: 100 nM and 1000 nM (sheet 'Samples'), n = 1.
The test system of the next assay is ADK. Also noted: species or system human, MV4-11 + K-562 + COLO205 + SK-N-BE2 + OVCAR-8. The note with it: read-out: apparent Kd, compound concentrations: 100 nM and 1000 nM (sheet 'Samples'), n = 1.
A further assay deals with PKM. Also noted: species or system human, MV4-11 + K-562 + COLO205 + SK-N-BE2 + OVCAR-8. The note with it: read-out: apparent Kd, n = 1.
Another assay concerns IARS. Also noted: species or system human, MV4-11 + K-562 + COLO205 + SK-N-BE2 + OVCAR-8. The following applies: read-out: apparent Kd, compound concentrations: 100 nM and 1000 nM (sheet 'Samples'), n = 1.
In another assay the test system is EIF2AK1. Also noted: species or system human, MV4-11 + K-562 + COLO205 + SK-N-BE2 + OVCAR-8. The following applies: read-out: apparent Kd, n = 1.
The test system of another assay is NNT. Also noted: species or system human, MV4-11 + K-562 + COLO205 + SK-N-BE2 + OVCAR-8. The note with it: read-out: apparent Kd, compound concentrations: 100 nM and 1000 nM (sheet 'Samples'), n = 1.
In the next assay the test system is CDC42. Also noted: species or system human, MV4-11 + K-562 + COLO205 + SK-N-BE2 + OVCAR-8. The following applies: read-out: apparent Kd, n = 1.
A further assay relates to MCM5. Also noted: species or system human, MV4-11 + K-562 + COLO205 + SK-N-BE2 + OVCAR-8. The note with it: read-out: apparent Kd, compound concentrations: 100 nM and 1000 nM (sheet 'Samples'), n = 1.
For the next assay, the system named is MTHFD1. Further details: species or system human, MV4-11 + K-562 + COLO205 + SK-N-BE2 + OVCAR-8. The note with it: read-out: apparent Kd, compound concentrations: 100 nM and 1000 nM (sheet 'Samples'), n = 1.
The next assay relates to RAB5C. Further details: species or system human, MV4-11 + K-562 + COLO205 + SK-N-BE2 + OVCAR-8. The note with it: read-out: apparent Kd, n = 1.
The next assay deals with PRKACG. Further details: species or system human, MV4-11 + K-562 + COLO205 + SK-N-BE2 + OVCAR-8. The note with it: read-out: apparent Kd, compound concentrations: 100 nM and 1000 nM (sheet 'Samples'), n = 1.
Setting [1] is: compound concentrations:100 nM and 1000 nM (sheet 'Samples').

Like-named read-outs stand apart in the source and are kept apart here.
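For Kinobeads Data in this document: kinobeads ε competition pulldown from cell lysate, compound preincubated 45 min at 4 °C, bound kinases quantified by LC–MS/MS relative to DMSO control.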

For `COc1cc(Nc2ncc3c(C)nc(-c4cc5ccccc5[nH]4)n3n2)cc(OC)c1OC` [GW869516X], the “Kinobeads Data” value in the assay with AMPK-alpha1, with NEK3, in the assay with NEK9 and in the assay with SRC was “no target” throughout.

In the case of TAK659, the EC50 (commonly the concentration that produces a half-maximal response) with STK11 is 1150 nM; in the assay on STK26, 363 nM; with STK4, 628 nM; in the assay on TGFBR2, 3720 nM. Besides, the Kd was 1150 nM with STK11 (read-out: apparent Kd), 275 nM with STK26 (read-out: apparent Kd), 567 nM with STK4 (read-out: apparent Kd) and 2960 nM in the assay on TGFBR2 (read-out: apparent Kd).

Take `Cc1ccc(Nc2ccnc(Nc3ccc4c(c3)CS(=O)(=O)C4)n2)cc1O.Cl` [GW579362A]: in the assay with ACVR2B (compound concentrations: 100 nM and 1000 nM (sheet 'Samples'), CATDS: 0.34366648341671902), the potency estimated from few doses is 12.4 nM.

As for `CS(=O)(=O)Nc1cccc(-c2ccc3c(NC(=O)C4CC4)n[nH]c3c2)c1` [SB-742864], in the assay on GALK1 (CATDS: 0.105390971488214), the potency estimated from few doses is 1820 nM.

Regarding `O=C1N=C(NCc2cccs2)O/C1=C\c1ccc2ncccc2c1` [RO4624208-000], the potency estimated from few doses with ADK (CATDS: 4.98118638137824E-2) was 1390 nM.

For `COc1cc(Nc2nccc(N3CCC(NC(=O)c4cccc(NC(C)=O)c4)C3)n2)cc(OC)c1OC` (stereo not drawn) [GSK1379754A], the potency estimated from few doses in the assay with PKM (compound concentrations: 100 nM and 1000 nM (sheet 'Samples'), CATDS: 8.1586836054847095E-2) is 1900 nM.

As to `O=C(O)C(F)(F)F.O=c1[nH]ccc2nc(N[C@@H]3CCNC3)nc(Nc3ccc4c(c3)S(=O)(=O)CC4)c12` [GSK2181306A], in the assay on IARS (CATDS: 8.0761213761314007E-3), the potency estimated from few doses was 1860 nM.

`CCn1c(-c2cccnc2O)nc2cnccc21` [SB-736715]: the potency estimated from few doses with EIF2AK1 (compound concentrations: 100 nM and 1000 nM (sheet 'Samples'), CATDS: 1.2624621535744099E-2) is 1920 nM.

Turning to `COc1ccc(-c2cc3c(N)ncnc3o2)cc1` [GW642138X], the potency estimated from few doses in the assay on NNT (CATDS: 0.135417913174183) is 1070 nM.

For `Cl.Cl.NC(CNC(=O)c1cc(Br)c(-c2ccnc3[nH]ccc23)s1)c1ccccc1.NC(CNC(=O)c1cc(Br)c(-c2ccnc3[nH]ccc23)s1)c1ccccc1` (stereo not drawn) [GSK1322949A], the potency estimated from few doses with CDC42 (compound concentrations: 100 nM and 1000 nM (sheet 'Samples'), CATDS: 2.9749426965709602E-2) is 1240 nM; in the assay with GALK1 (CATDS: 2.6759379349231501E-2) it was 1600 nM; with MCM5 (CATDS: 2.5853375360702799E-2), 1760 nM; with MTHFD1 (CATDS: 2.96394051410106E-2), 1250 nM; in the assay with RAB5C (compound concentrations: 100 nM and 1000 nM (sheet 'Samples'), CATDS: 2.6344655895194399E-2), 1670 nM.

With `CCn1c(-c2nonc2N)nc2c(C#CC(C)(C)O)nc(O[C@@H](CN)c3ccccc3)cc21.O=C(O)C(F)(F)F` [GSK1007102B], in the assay with EIF2AK1 (setting [1]), the potency estimated from few doses is 996 nM.

For the compound `CC(C)Nc1cc(-c2ccc3c(N)n[nH]c3c2)nc(N)n1` [GSK2221681A], in the assay with CDC42 (setting [1]), the potency estimated from few doses is 1530 nM.

On to `COc1cc(Nc2nccc(-c3cnn4ncccc34)n2)cc(OC)c1` [GW801372X], for which, in the assay on MCM5 (CATDS: 1.9115246172466901E-2), the potency estimated from few doses was 1390 nM.

As to `CNc1cc(-c2ccc3c(N)n[nH]c3c2)nc(N)n1` [GSK2224810A], in the assay with ACVR2B (setting [1]), the potency estimated from few doses was 1190 nM.

As to `Cc1ccccc1-n1ncc(C(=O)c2ccccc2)c1N` [RO1151248-000], the potency estimated from few doses in the assay with PRKACG (CATDS: 2.9121921896178699E-2) is 613 nM.

`CCN(CC)Cc1ccc(Nc2nccc(-c3cnn4ncccc34)n2)cc1` [GW780056X]: the potency estimated from few doses in the assay on MTHFD1 (CATDS: 2.2377842490129501E-2) is 921 nM.

`O=C1N=C(NCc2c(Cl)cccc2Cl)S/C1=C\c1ccc2ncccc2c1` [RO4600445-000]: in the assay on ADK (CATDS: 0.24369856841726101), the potency estimated from few doses was 1350 nM.

For `COc1ccc(Nc2nccc(NCCNC(=O)Nc3cc(C)ccc3C)n2)cc1` [GSK1379899A], the potency estimated from few doses with IARS (CATDS: 4.14736343029877E-2) is 1920 nM.

Take `Cl.Nc1nc(-c2ccc3c(c2)C(=Cc2cc(Br)c(O)c(Br)c2)C(=O)N3)cs1` [GW407323A]: the potency estimated from few doses in the assay with NNT (CATDS: 3.26521392467971E-2) is 987 nM.

Take `Nc1nc(-c2ccc3c(N)n[nH]c3c2)cc(N2CCCC(NC(=O)c3ccccc3)C2)n1` (stereo not drawn) [GSK2286775B]: the potency estimated from few doses in the assay with RAB5C (setting [1]) was 1520 nM.

Take `Cl.Cl.NCC(NCc1ccc(-c2ccnc3[nH]ccc23)s1)c1ccccc1.NCC(NCc1ccc(-c2ccnc3[nH]ccc23)s1)c1ccccc1` (stereo not drawn) [GSK1321565A]: the potency estimated from few doses in the assay on PKM (setting [1]) was 2050 nM.

For `NS(=O)(=O)c1ccc(N/N=C2\C(=O)Nc3ccc4ncccc4c32)cc1` [GW305178X], the potency estimated from few doses with PRKACG (CATDS: 4.9106390332169098E-2) is 1030 nM.

The values are drawn from PMC11062922 (Nature Chemical Biology, 2023).
